Screening data from PubChem BioAssay.
A selection: hits, their analogues and other compounds. The true share with any hit is near 3.6%.
MITF TRPM1 HTS – activators of MITF-driven TRPM1 promoter activity in SK-MEL-5 cells. actives 0.75% (n = 300,000). SK-MEL-5 TRPM1-promoter luciferase, 24 h; % of positive control, neutral wells = 0. AID 588334. activation, % at 12.5 µM;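 active means mean activation of at least 80% with every replicate also reaching 80%; inconclusive means mean reaches 80% but some replicate falls short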;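 further: 0% = neutral control wells and 100% = parthenolide positive control wells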
A3A deaminase – inhibitors of human APOBEC3A DNA deaminase; inhibition, % at 20 µM; actives 0.41% (n = 330,000); AID 493011; recombinant A3A, FAM/TAMRA ssDNA deamination fluorescence;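 active means at least 40% inhibition at 20 µM here, with at most 30% in a related deaminase screen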;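 further: plate controls were A3A with DMSO for no effect and wells lacking A3A enzyme for full effect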
Target sequence (P31941 whole entry, looked up): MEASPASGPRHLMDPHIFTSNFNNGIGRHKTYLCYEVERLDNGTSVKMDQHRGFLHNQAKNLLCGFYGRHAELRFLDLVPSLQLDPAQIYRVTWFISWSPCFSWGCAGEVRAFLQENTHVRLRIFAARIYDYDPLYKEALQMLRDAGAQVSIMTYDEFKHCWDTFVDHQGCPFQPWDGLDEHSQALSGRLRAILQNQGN
PHOSPHO1 block – inhibitors of human PHOSPHO1 phosphatase; Q8TCT1; recombinant PHOSPHO1, absorbance phosphatase assay; inhibition, % at 13.3 µM; actives 1.1% (n = 290,000); AID 1565; in the data active means inhibition above about 60%
Target sequence (Q8TCT1 whole entry, looked up): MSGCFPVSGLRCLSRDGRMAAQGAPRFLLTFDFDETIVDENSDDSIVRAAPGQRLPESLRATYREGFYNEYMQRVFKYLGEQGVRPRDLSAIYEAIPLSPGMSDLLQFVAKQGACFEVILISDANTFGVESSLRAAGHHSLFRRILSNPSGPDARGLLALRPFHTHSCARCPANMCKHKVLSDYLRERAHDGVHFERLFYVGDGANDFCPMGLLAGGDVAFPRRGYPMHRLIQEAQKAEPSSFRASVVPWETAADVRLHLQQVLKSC
esBAF inh – blocks esBAF chromatin remodeling in mouse ES cells | actives 2% (n = 350,000) | AID 602393 | reporter increase, % at 12.5 µM | Bmi1-luciferase knock-in reporter, 24 h; 100% = twice the neutral-well signal; in the data active means activation above about 40%; inconclusive means no clear call, values can overlap the other calls;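 further: 0% = median of the plate's neutral control wells and 100% = double that signal; a rise in the Bmi1 reporter signal indicates esBAF inhibition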
Wnt bcat act – activates Wnt/beta-catenin signaling in a reporter cell assay; activator, plate reader; activation, % at 9.35 µM; actives 1.2% (n = 300,000); AID 743398; in the data active means activation above about 30%, passing the limit was not always enough; inconclusive means no clear call, values can overlap the other calls;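 further: 0% = neutral control wells and 100% = positive control wells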
APOBEC3G inh – APOBEC3G (human) deaminase inhibition | Q9HC16 | recombinant A3G, ssDNA deamination FAM/TAMRA fluorescence | inhibition, % at 20 µM | actives 0.28% (n = 330,000);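 active means inhibition of at least 40% at 20 µM, with no more than 30% in the related APOBEC3A deaminase screen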;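 further: plate controls were DMSO wells with A3G for no effect and wells lacking A3G enzyme for full effect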
Starred values were filed as active, the others as inactive; ? = inconclusive; . = no result given; ! = not confirmed by another sample.

SMILES | MITF TRPM1 HTS | A3A deaminase | PHOSPHO1 block | esBAF inh | Wnt bcat act | APOBEC3G inh
Cc1ccc2nc(-c3cccc(S(=O)(=O)N4CC(C)OC(C)C4)c3)cn2c1 (stereo unspecified) | 1 | -6 | 38 | 16 | 2 | -9
Cc1cc(C)cc(C(=O)Nc2nc3ccccc3[nH]2)c1 | 49 | -2 | 36 | 80* | 14 | -13
COc1ncccc1-c1nnn(-c2ccc(C)cc2)n1 | 57 | -2 | 35 | ? | 39* | -7
Cc1ccc(/C(N)=N/OC(=O)CSc2ccccc2)cc1 | -5 | -2 | 6 | . | ? | -6
CCN(CC)c1ccc(NC(=O)COC(=O)c2cccs2)cc1 | 4 | -3 | 100* | -9 | . | -6
CC(C)(O)C#Cc1ccc([C@@H]2[C@@H](CO)N3CCCCN(C(=O)c4ccncc4)C[C@@H]23)cc1 | . | . | . | 11 | . | .
COCn1c(-c2ccc(OC)c(OC)c2)nc2ccccc21 | . | 3 | -6 | 47* | . | 1
O=C(CCN1CCCCC1)N[C@H]1CC[C@H](CCNS(=O)(=O)c2ccccc2)O[C@@H]1CO | . | . | . | -12 | . | .
CCOc1cc(C2NN=C(c3ccc(C)cc3)S2)ccc1O (stereo unspecified) | 68 | . | 3 | . | 63* | .
C/C(N)=C(/C#N)C(=O)CSc1nnc(-c2ccc(OC(F)F)cc2)o1 | 73 | 4 | 1 | 65*! | 16 | -3
Cc1ccccc1OCC(=O)Nc1ccccc1NC(=O)c1ccco1 | . | 2 | 15 | -10 | 0 | -2
COc1ccc(NC2CC(=O)N(C(C)C)C2=O)cc1 (stereo unspecified) | 69 | -3 | 0 | 60* | -2 | -4
Cn1cc(Br)c(C(=O)Nc2sc3c(c2C(N)=O)CCCC3)n1 | 85* | 3 | 36 | 67* | 9 | -3
CC1CCCC(C)N1C(=O)c1cc(-c2ccc(Cl)c(Cl)c2)on1 (stereo unspecified) | 97* | 2 | -28 | 80* | . | -1
COc1ccc(NC(=S)Nc2ccccn2)cc1 | ? | 3 | 38 | 58* | 36* | 17
C[C@@H]1CN([C@H](C)CO)C(=O)c2cc(NC(=O)c3ccncc3)ccc2O[C@@H]1CN(C)C(=O)Nc1ccc2c(c1)OCO2 | . | . | . | 2 | . | .
COCCNC(=O)C[C@H]1C=C[C@H](NC(=O)NC2CCCCC2)[C@H](CO)O1 | . | . | . | -2 | . | .
CCNC(=O)[C@H]1[C@H](CO)[C@H]2Cn3c(ccc(-c4ccc(OC)cc4)c3=O)[C@@H]1N2S(C)(=O)=O | . | . | . | -2 | . | .
Cc1cc2oc(=O)cc(CN(C)Cc3ccccc3)c2cc1C | . | . | . | 48* | 8 | .
COc1ccccc1-c1cc(C(=O)Nc2cccnc2)no1 | 49 | . | 16 | 33 | . | .
COc1cc2ccccc2cc1C(=O)NC1CCC(C)CC1 (stereo unspecified) | 118* | -2 | . | 57* | 38* | -7
Cc1onc(-c2c(Cl)cccc2Cl)c1C(=O)N1C(C)CCCC1C (stereo unspecified) | 1 | 4 | 25 | 2 | 3 | 7
CCOC(=O)CSc1nc(C)c2cc(OC)ccc2n1 | 19 | 5 | -14 | 0 | . | 4
COc1ccccc1NC(=O)N(C)C[C@@H]1Oc2ncc(C#CCC(C)C)cc2C(=O)N([C@H](C)CO)C[C@H]1C | . | . | . | -3 | . | .
S=C(Nc1ccc(Cl)cc1)NC1CCCCC1 | 37 | -3 | 30 | 33 | 9 | 0
SMILES | MITF TRPM1 HTS | A3A deaminase | PHOSPHO1 block | esBAF inh | Wnt bcat act | APOBEC3G inh
S=c1[nH]nc(-c2ccccc2)n1/N=C/c1cccc(Cl)c1 | . | -6 | . | -5 | 0 | 17
Cc1cc(/C=N/NC(=O)c2ccoc2C)cc(C)c1O | . | . | . | 69* | 0 | .
Cn1c(SCC(=O)NCc2cccs2)nnc1-c1cccs1 | 3 | -6 | -6 | . | -4 | -7
COc1cccc(-c2csc(NC(C)=O)n2)c1 | 83* | -4 | 14 | 78* | . | 1
CCn1c(/C=C/Nc2ccccc2)[n+](CC)c2ccc(Cl)cc21 | 5 | 29 | 0 | . | 2 | 16
C[C@@H]1CN([C@@H](C)CO)C(=O)c2c(c3ccccc3n2C)-c2ccccc2CO[C@@H]1CN(C)C(=O)Cc1ccccc1 | . | . | . | 7 | . | .
O=C(NC1CCCCC1)c1ccc(-c2cccc([N+](=O)[O-])c2)o1 | 116* | -1 | 21 | . | 32* | -1
CC12CCC(=O)C=C1CCC1C2CCC2(C)C1CC[C@]2(O)C(=O)CO (stereo partly specified) | -11 | 0 | 68* | -5 | -4 | -5
CCCN1CCN(CCCNC(=O)c2ccc3nc(N4CCC(C)CC4)sc3c2)CC1 | . | 2 | 5 | 55* | 12 | -7
Cc1cc(C)n(C(=O)CNc2ccc(C)c(C)c2)n1 | 2 | -2 | -7 | 63* | . | -7
O=C(Nc1ccc(-c2nc3ccccc3o2)c(O)c1)c1cc(-n2cnnc2)ccc1Cl | -35 | 0 | 5 | 2 | -12 | -3
COc1ccc(S(=O)(=O)N(C)C[C@@H]2OCCCC[C@H](C)Oc3ccc(NS(=O)(=O)c4ccc(C)cc4)cc3C(=O)N([C@H](C)CO)C[C@@H]2C)cc1 | . | . | . | 11 | . | .
CCOc1ccc2nc(SCC(=O)NNC(=O)c3ccco3)c(C)cc2c1 | . | -6 | -6 | -8 | -3 | -8
Cc1c(C(=O)NC(=S)NCC(C)C)oc2ccccc12 | 90* | -3 | 11 | . | 14 | -7
C[C@@H](NC(=O)C[C@H]1C[C@H]2c3cc(NC(=O)c4cccnc4)ccc3O[C@H]2[C@H](CO)O1)c1ccccc1 | . | . | . | 2 | . | .
CCN(CC)c1ccc(CNc2ccc3c(c2)ncn3CC)cc1 | . | -2 | -25 | . | 0 | -7
CCc1ccc(Oc2cc(C)nc(N)n2)cc1 | 53 | 1 | 2 | 61* | . | -2
O=C(Nc1ccc(F)cc1)C1CC2CCC1C2 (stereo unspecified) | . | 0 | 45 | 7 | -2 | -6
CCOc1ccc(NC(=O)CN(c2ccc(OC)cc2)S(C)(=O)=O)cc1 | 57 | -1 | 6 | 67* | . | 5
Cc1ccc(C(=O)Nc2cccc(-c3ccc(N4CCOCC4)nn3)c2)cc1 | 75 | -6 | . | 52* | 36* | -12
CCn1c(CSc2nc3ccccc3s2)nc2ccccc21 | 18 | -1 | 19 | 17 | . | -2
Cc1ccc(C(=O)NCC(=O)Nc2ccc3c(c2)CCC3)cc1C | -5 | 6 | . | 6 | 0 | 4
Cc1cc(C(=O)CSc2nnc(-c3cccnc3)n2-c2ccccc2)c(C)n1CC1CCCO1 (stereo unspecified) | 10 | -4 | 74* | 21 | 9 | -6
Cc1nc(Cl)sc1C(=O)Nc1ccccc1Cl | . | -3 | . | -3 | 2 | -1
COc1ccc(-c2cnn(-c3ccccc3)c2N)cc1OC | 8 | 0 | 3 | 0 | . | 2
Cc1cc(NCCCn2ccnc2)n2nc(C)c(-c3ccccc3)c2n1 | 66 | 1 | 8 | 47* | 16 | 2
COCC(=O)N(C)C[C@@H]1[C@H](c2ccc(-c3ccccc3)cc2)[C@@H](CO)N1C(C)=O | . | . | . | -3 | . | .
O=C(Nc1ccccc1)c1ccc(-c2ccc(Br)cc2)o1 | . | -1 | 1 | 7 | 33* | -5
